Growth inhibition, inhibition and outcome data for 20 molecules are collected here from PubChem BioAssay.

A number with no mark means an inactive call. For some of these results: Measured potencies and affinities stand elsewhere. The source made the active and inactive calls. Unless noted, the rule behind the calls is not given here.

Assay [1] in a line: antimalarial activity against Dd2 strain (AID 2302;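 active = growth inhibition above 50% at the single 2 µM test dose, taken to imply half-maximal potency below 2 µM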;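 note: 0% = DMSO untreated growth and 100% = chloroquine plus artemisinin killed control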). Conditions: P. falciparum Dd2 in RBCs, LDH growth readout, 72 h; at 2 µM; hits give high values.
The nature of assay [2]: human hepatoma cell viability loss – ATP luminescence, cytotoxicity control for P. falciparum antimalarial project, primary screen (AID 2303;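 active = inhibition above 50%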;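 note: 0% = DMSO wells and 100% = digitonin-killed cells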). Conditions: HepG2 viability, 24-48 h, at 10 µM, hits give high values.
For assay [3], the target named is L-lactate dehydrogenase (Plasmodium falciparum (isolate CDC / Honduras)) (UniProt Q27743). Description: PfLDH activity inhibition – cell lysate, 3D7 strain, counter-screen for P. falciparum growth inhibition project (AID 2304).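 Note: 0% = vehicle and 100% = reference inhibitor.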 Conditions: P. falciparum 3D7 crude extract, LDH APAD/NBT absorbance; at 2 µM; hits give high values.
Sequence of L-lactate dehydrogenase (Plasmodium falciparum (isolate CDC / Honduras)) (Q27743 whole entry, looked up): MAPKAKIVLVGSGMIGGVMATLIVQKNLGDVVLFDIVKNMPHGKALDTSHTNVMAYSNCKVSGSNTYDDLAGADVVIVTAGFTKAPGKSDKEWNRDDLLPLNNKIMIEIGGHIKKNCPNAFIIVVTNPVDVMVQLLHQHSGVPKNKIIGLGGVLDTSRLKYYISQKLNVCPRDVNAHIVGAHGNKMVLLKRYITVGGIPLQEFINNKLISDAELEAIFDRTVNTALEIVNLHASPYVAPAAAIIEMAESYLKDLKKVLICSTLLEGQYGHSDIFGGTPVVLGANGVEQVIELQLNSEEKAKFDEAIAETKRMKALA
Assay [4] is described as follows: inhibition of 3D7 malaria parasite growth – strain 3D7 (AID 2306).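 Note: 0% = DMSO wells and 100% = chloroquine plus artemisinin control wells.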 Conditions: P. falciparum 3D7 erythrocytic growth, LDH absorbance, 72 h; at 2 µM; hits give high values.
Assay [5] has as its target Calcium-dependent protein kinase 1 (Plasmodium falciparum (isolate 3D7)) (UniProt P62344). Nature of the assay: PfCDPK1 kinase inhibitors, biochemical, TCAMS library (AID 1159585; cut-off not given, nearly all actives have IC50 up to about 0.98 µM;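 note: inhibitors leave more ATP so luminescence rises with inhibition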). The settings on record: recombinant PfCDPK1, Kinase-Glo ATP depletion luminescence. In general terms: Kinase-Glo measures the ATP left after a reaction by luminescence.
Assay [6] deals with Plasmodium falciparum protein kinase 6 (PK6, PF3D7_1337100) (UniProt Q8IDW1). Nature of the assay: PfPK6 kinase inhibitors, biochemical, TCAMS library (AID 1159586). Conditions: recombinant PfPK6, Kinase-Glo ATP depletion luminescence.
Sequence of Plasmodium falciparum protein kinase 6 (PK6, PF3D7_1337100) (Q8IDW1 1-305): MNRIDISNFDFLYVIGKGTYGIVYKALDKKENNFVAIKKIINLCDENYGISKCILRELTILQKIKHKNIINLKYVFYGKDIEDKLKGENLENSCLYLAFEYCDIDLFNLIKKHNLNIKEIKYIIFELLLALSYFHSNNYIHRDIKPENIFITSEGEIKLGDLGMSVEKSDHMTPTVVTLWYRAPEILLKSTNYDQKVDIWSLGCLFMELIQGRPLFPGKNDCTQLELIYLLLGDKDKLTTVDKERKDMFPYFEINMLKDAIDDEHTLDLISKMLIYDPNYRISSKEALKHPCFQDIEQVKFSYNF
Assay [7] addresses Protein kinase 7 (PK7), Plasmodium falciparum 3D7 (PF3D7_0213400) (UniProt Q7YTF7). Nature of the assay: inhibition of Plasmodium PK7 catalytic activity – biochemical, TCAMS antimalarial set, Kinase-Glo luminescence (AID 1159587). Conditions: recombinant PfPK7, Kinase-Glo ATP depletion luminescence.
Assay [8] concerns the target Calcium-dependent protein kinase 4 (Plasmodium falciparum (isolate 3D7)) (UniProt Q8IBS5). Nature of the assay: PfCDPK4 kinase inhibitors, biochemical, TCAMS library (AID 1159588; cut-off not given, nearly all actives have IC50 up to about 0.91 µM). The settings on record: recombinant PfCDPK4, Kinase-Glo ATP depletion luminescence.

Sequence of Calcium-dependent protein kinase 1 (Plasmodium falciparum (isolate 3D7)) (P62344 whole entry, looked up): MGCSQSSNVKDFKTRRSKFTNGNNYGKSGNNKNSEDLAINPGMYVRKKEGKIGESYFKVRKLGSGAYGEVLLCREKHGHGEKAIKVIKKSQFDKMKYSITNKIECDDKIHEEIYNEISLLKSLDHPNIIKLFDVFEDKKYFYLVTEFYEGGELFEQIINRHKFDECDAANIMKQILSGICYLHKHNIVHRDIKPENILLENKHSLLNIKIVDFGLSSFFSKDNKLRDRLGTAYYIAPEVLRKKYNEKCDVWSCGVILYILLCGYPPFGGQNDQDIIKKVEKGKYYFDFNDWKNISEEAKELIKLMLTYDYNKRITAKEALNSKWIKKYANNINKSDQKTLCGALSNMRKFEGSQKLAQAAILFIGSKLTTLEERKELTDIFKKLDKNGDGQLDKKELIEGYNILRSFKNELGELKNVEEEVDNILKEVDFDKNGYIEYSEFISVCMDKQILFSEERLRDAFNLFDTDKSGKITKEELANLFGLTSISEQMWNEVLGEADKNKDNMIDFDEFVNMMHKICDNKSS
Sequence of Protein kinase 7 (PK7), Plasmodium falciparum 3D7 (PF3D7_0213400) (Q7YTF7 1-343): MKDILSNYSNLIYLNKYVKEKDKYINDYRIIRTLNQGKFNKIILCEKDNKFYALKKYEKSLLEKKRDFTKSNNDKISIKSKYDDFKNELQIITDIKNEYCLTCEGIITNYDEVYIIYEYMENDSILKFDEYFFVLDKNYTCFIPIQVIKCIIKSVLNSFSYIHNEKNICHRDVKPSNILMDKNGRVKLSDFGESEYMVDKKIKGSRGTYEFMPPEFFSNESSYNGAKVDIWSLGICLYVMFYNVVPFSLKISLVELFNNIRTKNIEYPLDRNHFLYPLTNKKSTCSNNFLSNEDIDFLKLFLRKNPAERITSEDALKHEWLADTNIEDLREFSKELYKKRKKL
Sequence of Calcium-dependent protein kinase 4 (Plasmodium falciparum (isolate 3D7)) (Q8IBS5 whole entry, looked up): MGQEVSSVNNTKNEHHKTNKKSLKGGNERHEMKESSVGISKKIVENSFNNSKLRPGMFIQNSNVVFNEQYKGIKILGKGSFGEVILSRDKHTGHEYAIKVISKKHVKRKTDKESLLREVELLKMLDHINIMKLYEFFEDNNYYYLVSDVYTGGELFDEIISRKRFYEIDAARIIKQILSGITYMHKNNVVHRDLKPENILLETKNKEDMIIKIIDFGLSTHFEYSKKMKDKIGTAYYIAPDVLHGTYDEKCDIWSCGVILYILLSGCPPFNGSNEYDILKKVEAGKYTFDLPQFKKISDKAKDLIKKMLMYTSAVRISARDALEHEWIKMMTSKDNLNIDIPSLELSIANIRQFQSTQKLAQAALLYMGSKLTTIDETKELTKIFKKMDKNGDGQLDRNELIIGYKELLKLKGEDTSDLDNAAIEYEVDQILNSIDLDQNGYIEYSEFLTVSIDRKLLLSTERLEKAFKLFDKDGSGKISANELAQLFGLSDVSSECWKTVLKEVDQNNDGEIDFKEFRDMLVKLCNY

The inhibition is the change of the read-out against control, counted positive when it falls. For `COc1cc2[nH]c(-c3ccc(O)cc3)c(C)c(=O)c2c(OC)c1OC`, the growth inhibition in assay [1] was 94% (active); in assay [4] it was 100% (active). For the same molecule, the figures for the inhibition in assay [2] and in assay [3] were 1% and 0%, respectively. For the same molecule, the outcome in assay [5], in assay [6], in assay [7] and in assay [8] was inactive.

In the case of `COc1ccc(CNC2Cc3ccccc3C2)cc1-c1cccc(S(=O)(=O)NCCN2CCCC2)c1`, the growth inhibition in assay [1] was 61% (active); in assay [4], 98% (active). Further, the inhibition is 48% in assay [2] and -3% in assay [3]. For the same molecule, the result in assay [5], in assay [6], in assay [7] and in assay [8] was inactive.

In the case of `Cc1c(CNCCCNc2nc3ccncc3[nH]2)sc(Br)c1Br`, the growth inhibition in assay [1] is 1%; in assay [4] it was 87% (active). For the same molecule, the inhibition in assay [2] was -10%; in assay [3], 3%. Moreover, the result in assay [5], in assay [6], in assay [7] and in assay [8] was inactive.

As to `CN(Cc1ccc(C#N)cc1)C1CCN(c2cc(NC(=O)c3ccc(F)cc3)ccn2)CC1`, the growth inhibition in assay [1] was 10%; in assay [4], 86% (active). The inhibition was 24% in assay [2] and -5% in assay [3]. Further, the result in assay [5], in assay [6], in assay [7] and in assay [8] was inactive.

Consider `O=C(CN1CCCC1)Nc1cccc(C(=O)Nc2cccc(C(F)(F)F)c2)c1`, for which the growth inhibition in assay [1] was 83% (active); in assay [4] it was 95% (active). Besides, the inhibition is 9% in assay [2] and 1% in assay [3]. Moreover, the result in assay [5], in assay [6], in assay [7] and in assay [8] was inactive.

As to `O=C(N[C@@H](Cc1ccccc1)C(=O)NCCN1CCCCC1)c1ccc(O)c(-c2ccc(Cl)c(Cl)c2)c1`, the values for the growth inhibition in assay [1] and in assay [4] were 97% (active) and 99% (active), respectively. Further, the inhibition in assay [2] was 6%; in assay [3], -3%. Also, the outcome in assay [5], in assay [6], in assay [7] and in assay [8] was inactive.

As to `c1cc(Nc2nccc(-c3cnn4ncccc34)n2)cc(-c2cnco2)c1`, the growth inhibition is 83% (active) in assay [1] and 96% (active) in assay [4]. Moreover, the values for the inhibition in assay [2] and in assay [3] were 54% (active) and 3%, respectively. Further, the outcome in assay [5], in assay [6], in assay [7] and in assay [8] was inactive.

As for `O=S(=O)(c1ccc(OCc2ccc(Cl)cc2)cc1)c1cc2c(c(-c3ccc(F)cc3)c1)CCN(CC1CC1)CC2`, the growth inhibition in assay [1] was 14%; in assay [4], 84% (active). Besides, the inhibition in assay [2] and in assay [3] was -5% throughout. Further, the outcome in assay [5], in assay [6], in assay [7] and in assay [8] was inactive.

For `O=C1c2ccc([N+](=O)[O-])cc2C(=O)N1c1ccc2[nH]ncc2c1`, the values for the growth inhibition in assay [1] and in assay [4] were -1% and 87% (active), respectively. The inhibition in assay [2] is 11%; in assay [3], -1%. The outcome in assay [5], in assay [6], in assay [7] and in assay [8] was inactive.

For the molecule `O=C(NC1CCC(N2CCCC(OCc3ccccc3)C2)CC1)c1cc2ccccc2[nH]1` (stereo not given), the growth inhibition in assay [1] is 11%; in assay [4], 94% (active). For the same molecule, the figures for the inhibition in assay [2] and in assay [3] were 38% and -1%, respectively. The result in assay [5], in assay [6], in assay [7] and in assay [8] was inactive.

In the case of `CCOc1ccccc1C=CC(=O)Nc1ccc2nc(N3CCN(C)CC3)cc(C)c2c1`, the growth inhibition in assay [1] is 91% (active); in assay [4] it was 102% (active). Also, the inhibition in assay [2] was 16%; in assay [3], -1%. The outcome in assay [5], in assay [6], in assay [7] and in assay [8] was inactive.

Turning to `O=C(Nc1cc2cc(-c3ccc(CN4CCCCC4)cc3)ccc2n2cnnc12)NC1CCCC1`, the growth inhibition in assay [1] was 98% (active); in assay [4], 100% (active). Besides, the inhibition was 78% (active) in assay [2] and -4% in assay [3]. The outcome in assay [5], in assay [6], in assay [7] and in assay [8] was inactive.

On to `CCCCC(=O)Nc1nc2ccc([N+](=O)[O-])cc2s1`, for which the results for the growth inhibition in assay [1] and in assay [4] were 69% (active) and 91% (active), respectively. Moreover, the inhibition in assay [2] was 9%; in assay [3], -5%. The outcome in assay [5], in assay [6], in assay [7] and in assay [8] was inactive.

Consider `Cc1ccc(O)c(C(=O)c2cc(C(=O)Nc3ccccc3C)c(=O)n(-c3ccccc3C)c2)c1`, for which the values for the growth inhibition in assay [1] and in assay [4] were 81% (active) and 98% (active), respectively. Also, the inhibition in assay [2] is -15%; in assay [3] it was -8%. The outcome in assay [5], in assay [6], in assay [7] and in assay [8] was inactive.

`COc1ccc(CC2(c3ccc(F)cc3)N=C(N)N(CCCc3cccnc3)C2=O)cc1` (stereo not given): the growth inhibition was 97% (active) in assay [1] and 98% (active) in assay [4]. Also, the inhibition is 12% in assay [2] and 0% in assay [3]. The outcome in assay [5], in assay [6], in assay [7] and in assay [8] was inactive.

As for `C[C@@H]1CN(c2ccc3occ(C(=O)Nc4ccc(-c5ccncc5)c(Cl)c4)c3c2)C[C@H](C)N1C`, the growth inhibition was 96% (active) in assay [1] and 100% (active) in assay [4]. Further, the inhibition was 14% in assay [2] and -4% in assay [3]. Also, the outcome in assay [5], in assay [6], in assay [7] and in assay [8] was inactive.

Turning to `Cc1ccc(Cn2ncc(N3CCCNCC3)c(Cl)c2=O)cc1NC(=O)Nc1ccc(-c2ccccc2)cc1`, the growth inhibition in assay [1] is 38%; in assay [4], 101% (active). Further, the inhibition in assay [2] is 55% (active); in assay [3] it was 1%. Moreover, the result in assay [5], in assay [6], in assay [7] and in assay [8] was inactive.

In the case of `CCn1ccc2c(N3CCCCS3(=O)=O)cc(C(=O)N[C@@H](Cc3ccccc3)[C@H](O)CNC3CCCCC3)cc21`, the growth inhibition in assay [1] and in assay [4] was 98% (active) each time. Further, the inhibition in assay [2] and in assay [3] was 1% each time. The result in assay [5], in assay [6], in assay [7] and in assay [8] was inactive.

On to `CN=C(N)c1ccc(NC(=O)c2ccc(C(=O)Nc3ccc(C(N)=NC)cc3)cc2)cc1`, for which the growth inhibition in assay [1] is 91% (active); in assay [4] it was 96% (active). For the same molecule, the inhibition in assay [2] was 6%; in assay [3] it was 0%. In addition, the result in assay [5], in assay [6], in assay [7] and in assay [8] was inactive.

On to `NC1CCN(c2nc(NCCCc3ccc(O)cc3)nc(NCc3cccc4ccccc34)n2)CC1`, for which the growth inhibition in assay [1] was 2%; in assay [4], 102% (active). In addition, the inhibition in assay [2] was 12%; in assay [3] it was 6%. The outcome in assay [5], in assay [6], in assay [7] and in assay [8] was inactive.
